Inconclusive results are not listed. Activity calls are given as the source filed them. Unless noted, calls come from the whole dose curve; as a rule, active = well fitted curve in the direction sought with a large enough effect in the repeat runs; inconclusive = weak or mixed curves; inactive = no such curve, though single readings can be large; an effect the other way counts as inactive or inconclusive.
Assays:
[1] = qHTS assay to identify small molecule antagonists of the progesterone receptor (PR) signaling pathway - cell viability counter screen (AID 1346798); note: series mostly up to about 92 µM; nearly all actives have a fitted effect of over 50% in size
Outline: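 Viability was determined by ATP-based luminescence (CellTiter-Glo) in PR-UAS-bla HEK293T cells cultured in 2% charcoal-stripped serum and incubated 16 hr with compounds under R5020 stimulation.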

[2] = qHTS assay to identify small molecule agonists of the progesterone receptor (PR) signaling pathway - cell viability counter screen (AID 1346799; calls by dose curve; note: nearly all actives have a fitted effect of over 45% in size)
Outline: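 Viability was scored by ATP luminescence (CellTiter-Glo, 30 min, room temperature) in the same wells used for the reporter readout, after 16 hr compound exposure of PR-UAS-bla HEK293T cells.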

[3] = qHTS assay to identify small molecule antagonists of the TGF-beta/Smad signaling pathway - cell viability counter screen (AID 1346824); note: nearly all actives have a fitted effect of over 50% in size
Outline: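 SBE-bla HEK 293T cells, incubated overnight, then compound plus 0.25 ng/mL TGF-beta1 (stock added) for 5 hr at 37 C. Viability was read in the same wells by CellTiter-Glo luminescence after 30 min at room temperature.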

[4] = qHTS assay to identify small molecule agonists of the TGF-beta/Smad signaling pathway - cell viability counter screen (AID 1346829); note: top concentration of the series differs between compounds; nearly all actives have a fitted effect of over 45% in size
Outline: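 Luminescence from CellTiter-Glo, read after a 30 min room-temperature incubation, gives cell viability of SBE-bla HEK 293T cells treated 5 hr with compounds at 37 C.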

[5] = qHTS assay to identify small molecule agonists of the TGF-beta/Smad signaling pathway (AID 1346859; active = well fitted activation curve with a large enough effect in the signal ratio in the repeat runs, not every such curve was filed as active; the % refers to the signal ratio; note: series mostly up to about 77 µM)
Outline: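 Dual-wavelength fluorescence (460/530 nm emission) quantified beta-lactamase expression under the Smad binding element in HEK 293T cells following 5 hr compound treatment at 37 C.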

[6] = molecular target: Thyrotropin-releasing hormone receptor (Homo sapiens) (UniProt P34981); assay: qHTS assay to identify small molecule antagonists of the thyrotropin-releasing hormone receptor (TRHR) signaling pathway (AID 1346877; active = well fitted inhibition curve with a large enough effect in the repeat runs, not every such curve was filed as active; note: series mostly up to about 51 µM)
Sequence of Thyrotropin-releasing hormone receptor (Homo sapiens) (P34981 whole entry, looked up): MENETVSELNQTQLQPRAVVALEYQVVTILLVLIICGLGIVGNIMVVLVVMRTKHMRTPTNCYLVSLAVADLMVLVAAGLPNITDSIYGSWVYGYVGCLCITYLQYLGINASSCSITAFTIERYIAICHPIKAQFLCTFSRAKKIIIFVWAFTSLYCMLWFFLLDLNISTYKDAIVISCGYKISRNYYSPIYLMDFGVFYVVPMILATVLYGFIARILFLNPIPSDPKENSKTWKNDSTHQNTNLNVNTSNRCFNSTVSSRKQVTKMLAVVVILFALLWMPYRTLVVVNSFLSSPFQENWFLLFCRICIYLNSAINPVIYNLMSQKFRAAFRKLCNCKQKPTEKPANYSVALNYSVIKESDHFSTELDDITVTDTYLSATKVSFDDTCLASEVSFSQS
Outline: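 Calcium signal in dye-loaded TRHR/HEK293 cells; compounds added 5 min before TRH (1 nM final); fluorescence monitored 3 min at 1 s steps.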

[7] = Human pregnane X receptor (PXR) small molecule agonists, qHTS cell viability counter screen (AID 1346977); note: nearly all actives have a fitted effect of over 50% in size; note: potency is the fitted concentration of half-maximal effect
Outline: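 HepG2 cells stably carrying the PXR-Luc reporter are cultured with 5% charcoal-stripped FBS and treated with compounds for 24hr. CellTiter-Fluor is added at 23hr and fluorescence is read after 1hr.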

[8] = Caspase-3/7 induction in HepG2 cells by small molecules, qHTS assay (AID 1346978); note: nearly all actives have a fitted effect of over 15% in size
Outline: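 Wild-type HepG2 cells, 2,000/well, settled 5 hr at 37 C and 5% CO2, then compound-treated for 17 hr; caspase-3/7 activity read by luminescent Caspase-Glo 3/7 after 30 min at room temperature.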

[9] = molecular target: Thyrotropin-releasing hormone receptor (Homo sapiens) (UniProt P34981); assay: qHTS assay to identify small molecule agonists of the thyrotropin-releasing hormone receptor (TRHR) signaling pathway (AID 1346891; calls by dose curve;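 note: HEK293 cells expressing TRHR with calcium dye readout; series mostly up to about 58 µM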)
Outline: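 Kinetic fluorescence (3 min, 1 s intervals) reported intracellular calcium after compound transfer onto TRHR-Hek293 cells pre-loaded with dye for 2 h at 37 °C.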

Measured: Potency

Nc1ccc2cc(S(=O)(=O)O)cc(O)c2c1
active: [7] 54.2 µM
inactive: [1] | [2] | [3] | [4] | [5] | [6] | [8]

NNc1nnc(NN)c2ccccc12
inactive: [1] | [2] | [3] | [4] | [5] | [6] | [9] | [7]

O=C(O)C(=O)Cc1ccccc1
inactive: [1] | [2] | [3] | [4] | [5] | [6] | [9] | [7] | [8]

COCCOCCOCCOCCOCCO
inactive: [1] | [2] | [3] | [4] | [5] | [6] | [9] | [7] | [8]

Cc1ccsc1/C=C/C1=NCCCN1C
inactive: [1] | [2] | [3] | [4] | [5] | [6] | [9] | [7]

CC(=O)/C=C/C1C(C)=CCC(C)C1(C)C (configuration not stated)
inactive: [1] | [2] | [3] | [4] | [5] | [7]

CC(C)NCC(O)COc1cccc2[nH]ccc12 (configuration not stated)
inactive: [1] | [2] | [3] | [4] | [5] | [6] | [9] | [7] | [8]

NS(=O)(=O)c1ccc(NC(=O)CCC(=O)O)cc1
inactive: [1] | [2] | [3] | [4] | [5] | [7] | [8]

CCCCCCCCC(=O)Cl
inactive: [1] | [2] | [3] | [4] | [5] | [6] | [9] | [7] | [8]

CCOc1cc([N+](=O)[O-])c(OCC)cc1N1CCOCC1
inactive: [1] | [2] | [3] | [4] | [6] | [9] | [7] | [8]

O=C(c1ccc(O)cc1)c1ccc(O)c(O)c1O
inactive: [1] | [2] | [3] | [4] | [5] | [6] | [9] | [8]

CCCCCCCCCCl
inactive: [1] | [2] | [3] | [4] | [5] | [6] | [9] | [7]

CC(C)CCCCOC(=O)c1ccccc1C(=O)OCCCCC(C)C
inactive: [1] | [2] | [3] | [4] | [5] | [6] | [7] | [8]

CC(=O)NCc1c(I)c(NC(C)=O)c(I)c(C(=O)O)c1I
inactive: [1] | [2] | [3] | [4] | [6] | [9] | [7] | [8]

Brc1ccc(-c2ccccc2)cc1
inactive: [1] | [2] | [3] | [4] | [5] | [7] | [8]

Nc1ncnc(Nc2ccccc2)n1
inactive: [1] | [2] | [3] | [4] | [5] | [6] | [9] | [7] | [8]

BrCc1cccc(Oc2ccccc2)c1
inactive: [1] | [2] | [3] | [4] | [5] | [6] | [9] | [7] | [8]

CCCC/C=C\CCCCCCCCCC=O
inactive: [1] | [2] | [3] | [4] | [5] | [6] | [9] | [7] | [8]

CC(C)=O
inactive: [1] | [2] | [3] | [4] | [5] | [6] | [7] | [8]

OCCC(F)(F)C(F)(F)C(F)(F)C(F)(F)C(F)(F)C(F)(F)C(F)(F)C(F)(F)F
inactive: [1] | [2] | [3] | [4] | [5] | [6] | [9] | [7] | [8]

CCCCCCCCCCCCCC
inactive: [1] | [2] | [3] | [4] | [5] | [6] | [9] | [7]

Cc1ccccc1N=O
inactive: [1] | [2] | [3] | [4] | [5] | [6] | [9] | [7]

O=S(=O)(O)c1ccc2cc(O)c(S(=O)(=O)O)cc2c1
inactive: [1] | [2] | [3] | [4] | [5] | [7] | [8]

O=C(OCc1ccccc1)C(=O)OCc1ccccc1
inactive: [1] | [2] | [3] | [4] | [5] | [7]

COc1cc(C(=S)N2CCOCC2)cc(OC)c1OC
inactive: [1] | [2] | [3] | [4] | [5] | [6] | [9] | [7] | [8]

Reference: PubChem BioAssay (Tox21)
